Assay results published in PubChem BioAssay (NCI).
This is part of a sample that, as a whole, favours compounds with a hit. Of some 83,000 tested, about 20% had one in any assay.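 Note: values are percent growth. 100 is the growth of untreated cells, values between 100 and 0 indicate rising inhibition; between -100 and 0 indicates cell death.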 Activity calls are given as the source filed them. Rule for the calls: active = growth percent below 10; inactive = the rest.

Tested on: MOLT-4 leukemia
Assay: NCI-60 one-dose screen, 48 h (100 = growth as untreated, 0 = no growth, -100 = all killed)
Details: 10 µM unless noted

Structure (SMILES)	growth
O=C(Nc1ccc(I)cc1)c1cc([N+](=O)[O-])ccc1O	18.8% (inactive)
O=C(CNC(=O)c1cccc2ccccc12)Nc1ccccc1Oc1ccccc1	24.2% (inactive)
O=C(/C=C/CN1CCOCC1)Nc1cc2c(Nc3ccc(F)c(Cl)c3F)ncnc2cc1OCCOC(F)F	69.5% (inactive)
O=C(NCCc1c[nH]c2ccccc12)C1Cc2ccccc2CN1C(=O)c1ccco1 (stereo unspecified)	77.1% (inactive)
Nc1cc2c(cc1N)-c1cc(N)c(N)cc1C2	92.3% (inactive)
COc1ccc(/C(=N\O)c2cc(OC)c(OC)c(OC)c2)c(OC)c1N	24.1% (inactive)
CCC(c1ccc(OC)cc1)C(CC)c1ccc(O)c(CN2CCCC2)c1 (stereo unspecified)	1.69% (active)
CC(C)(C)c1cc(-c2nc3ccc(N4CCN(CCO)CC4)cc3[nH]2)cc(C(C)(C)C)c1O	32.9% (inactive)
OCc1c(-c2ccccc2)nc2sccn12	117% (inactive)
O=C(OCCCCOC(=O)n1cnc2ccccc21)n1cnc2ccccc21	86.2% (inactive)
OC1CC2c3ccccc3C1c1ccccc12 (stereo unspecified)	106% (inactive)
